# IDE exosite inh: displaces the probe from the exo-site of human IDE | P14735 | z-score at 20 µM | purified IDE, FL-6b probe fluorescence polarization; stronger effect = lower value | 17,000 tested, 6.3% active;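 active means z-score of -3 or lower, meaning strong loss of probe binding signal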;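 further: His-tagged human IDE residues 42-1019 made in E. coli with 30 nM FL-6b probe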
# Target sequence (P14735 42-1019 limits assumed): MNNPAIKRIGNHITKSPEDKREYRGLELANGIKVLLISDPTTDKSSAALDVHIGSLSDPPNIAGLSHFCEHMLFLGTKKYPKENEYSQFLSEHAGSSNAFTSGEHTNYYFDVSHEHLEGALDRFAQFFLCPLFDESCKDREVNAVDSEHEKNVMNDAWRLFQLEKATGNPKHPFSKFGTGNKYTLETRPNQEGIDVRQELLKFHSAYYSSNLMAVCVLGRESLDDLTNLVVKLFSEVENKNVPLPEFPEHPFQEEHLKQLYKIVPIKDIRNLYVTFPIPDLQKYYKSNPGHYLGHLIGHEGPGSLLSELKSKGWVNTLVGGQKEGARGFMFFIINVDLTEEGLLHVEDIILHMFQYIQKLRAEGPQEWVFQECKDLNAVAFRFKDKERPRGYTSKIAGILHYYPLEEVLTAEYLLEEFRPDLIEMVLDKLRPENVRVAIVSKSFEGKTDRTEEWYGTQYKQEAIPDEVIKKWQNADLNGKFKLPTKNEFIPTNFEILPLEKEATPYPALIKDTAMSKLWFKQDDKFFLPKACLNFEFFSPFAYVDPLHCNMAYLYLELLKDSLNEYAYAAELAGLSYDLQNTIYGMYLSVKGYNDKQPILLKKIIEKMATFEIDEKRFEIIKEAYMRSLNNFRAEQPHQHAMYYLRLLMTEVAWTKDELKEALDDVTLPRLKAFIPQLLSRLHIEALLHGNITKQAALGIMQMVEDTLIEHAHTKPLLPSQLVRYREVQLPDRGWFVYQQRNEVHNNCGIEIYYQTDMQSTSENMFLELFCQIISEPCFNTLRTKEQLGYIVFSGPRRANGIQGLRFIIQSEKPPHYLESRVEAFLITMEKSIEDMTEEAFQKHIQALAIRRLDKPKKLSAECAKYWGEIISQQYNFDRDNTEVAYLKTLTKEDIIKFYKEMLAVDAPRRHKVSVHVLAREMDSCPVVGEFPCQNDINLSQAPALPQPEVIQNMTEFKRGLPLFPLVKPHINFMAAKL
# Starred values were filed as active, the others as inactive; ! = not confirmed by another sample. Shown is part of a subset that was picked to be rich in hits.
SMILES,IDE exosite inh
O=C(Cc1ccccc1)N1CC(=O)N2[C@@H](CO)[C@@H](c3ccc(C#Cc4ccccc4)cc3)[C@@H]2C1,0.822
CC(C)NC(=O)N1CCCCN2[C@H](CO)[C@@H](c3ccc(C#CC4CC4)cc3)[C@H]2C1,-0.901
CCCC#Cc1ccc([C@@H]2[C@@H](CO)N3C(=O)CN(C(=O)NC4CCCC4)C[C@H]23)cc1,0.867
O=C(c1ccncc1)N1CCCCN2[C@H](C1)[C@@H](c1ccc(-c3ccccc3)cc1)[C@@H]2CO,-0.181
CC(C)NC(=O)N1[C@H](CO)[C@@H](c2ccccc2)[C@@H]1CN(C)C(=O)c1cccnc1,-1.34
CC(=O)N1CCCCN2[C@H](CO)[C@H](c3ccc(-c4cccc(C)c4)cc3)[C@@H]2C1,3.58
Cc1ccccc1S(=O)(=O)N1CCCCN2[C@H](C1)[C@H](c1ccc(-c3cccnc3)cc1)[C@@H]2CO,4.14
COc1ccccc1C#Cc1ccc([C@H]2[C@@H](CO)N3CCCCN(S(C)(=O)=O)C[C@@H]23)cc1,-10.4*
C[C@H]1CCCCO[C@H](CN(C)C(=O)Cc2ccccc2)[C@@H](C)CN([C@@H](C)CO)C(=O)c2cc(NS(C)(=O)=O)ccc2O1,0.77
COc1cccc(-c2ccc([C@H]3[C@H](CO)N4C(=O)CN(C(=O)c5ccncc5)C[C@@H]34)cc2)c1,-4.63*
N#C[C@@H]1[C@H](c2ccccc2C2=CCCC2)[C@H](CO)N1C(=O)C1CCCC1,0.661
COc1ccc2c3c([nH]c2c1)[C@H](CO)NCC31CN(S(=O)(=O)c2cccs2)C1,-0.588
O=C(C1CCOCC1)N1CC(=O)N2[C@H](CO)[C@H](c3ccc(-c4cccnc4)cc3)[C@H]2C1,-1.69
CCCC#Cc1ccc([C@@H]2[C@H](CO)N3CCCCN(Cc4cccnc4)C[C@@H]23)cc1,0.859
OC[C@@H]1[C@@H](c2ccc(-c3ccccc3F)cc2)[C@H]2CN(Cc3ccncc3)CCCCN12,4.1
CN(C)C(=O)c1cccc(-c2ccc(C3[C@H]4CNC[C@@H]3N4S(=O)(=O)c3ccccc3F)cc2)c1 (some centres not stated),0.562
CS(=O)(=O)N1CCCCN2[C@H](CO)[C@@H](c3ccc(-c4cccc(C#N)c4)cc3)[C@@H]2C1,1.53
O=C(C1CCOCC1)N1CC(=O)N2[C@@H](CO)[C@@H](c3ccc(C#Cc4cccc(F)c4)cc3)[C@@H]2C1,-4.76*
N#C[C@H]1[C@H](c2ccc(-c3ccccc3)cc2)[C@H](CO)N1C(=O)Cc1ccncc1,1.86
CO[C@H]1CN(C)C(=O)c2cc(NC(=O)NC(C)C)ccc2OC[C@@H](C)N(C(=O)CN(C)C)C[C@@H]1C,0.469
CS(=O)(=O)N1[C@H](C#N)[C@H](c2ccccc2-c2ccccc2F)[C@H]1CO,-0.992
CC(C)C#Cc1ccc([C@@H]2[C@@H](CO)N(C(=O)C3CCOCC3)[C@H]2C#N)cc1,0.183
Cc1cccc(S(=O)(=O)N2CCCCN3[C@@H](CO)[C@@H](c4ccc(-c5cccnc5)cc4)[C@@H]3C2)c1,-3.26*
Cc1ccccc1-c1ccc(C2[C@H]3CNC[C@@H]2N3S(=O)(=O)c2ccccc2)cc1 (some centres not stated),-1.47
CO[C@@H]1CN(C)C(=O)c2ccc(NC(=O)c3ccccc3F)cc2OC[C@@H](C)N(C)C[C@@H]1C,-0.0899
SMILES,IDE exosite inh
COc1cccc(CN2C[C@@H]3N[C@H](C2)C3c2ccc(-c3ccccc3C)cc2)c1 (some centres not stated),-3.97*!
Cc1noc(C)c1NC(=O)N[C@@H]1C=C[C@H](CC(=O)Nc2ccc(-c3ccccc3)cc2)O[C@H]1CO,-1.05
O=C(C1CCOCC1)N1CC(=O)N2[C@H](CO)[C@@H](c3ccc(-c4ccccc4F)cc3)[C@@H]2C1,-4.83*
COc1cccc(-c2ccc(C3[C@H]4CNC[C@@H]3N4C(=O)Nc3ccc(C(F)(F)F)cc3)cc2)c1 (some centres not stated),2.09
CCCNC(=O)N1[C@H](CO)[C@H](c2ccc(C#CC3CC3)cc2)[C@H]1CNC,0.686
COCC(=O)Nc1ccc2c(c1)C(=O)N(C)C[C@@H](OC)[C@@H](C)CN(C(=O)c1ccncc1)[C@H](C)CO2,0.749
CS(=O)(=O)N1[C@H](CO)[C@H](c2ccc(-c3ccccc3F)cc2)[C@@H]1C#N,-1.3
COc1ccc(-c2ccc([C@H]3[C@H](C#N)N(C(=O)C4CC4)[C@H]3CO)cc2)cc1,-0.559
COCC(=O)N1CCCCN2[C@H](CO)[C@H](c3ccc(-c4ccc(C)cc4)cc3)[C@@H]2C1,1.92
O=C(CN1CCOCC1)N1CCCCN2[C@H](CO)[C@H](c3ccc(C#Cc4ccccc4)cc3)[C@H]2C1,-8.69*
c1ccc(CN2[C@@H]3CNC[C@H]2C3c2ccc(-c3cccnc3)cc2)nc1 (some centres not stated),1.71
COc1ccc(CN(C)C[C@@H]2Oc3ccc(NC(=O)Nc4ccc5c(c4)OCO5)cc3CC(=O)N([C@@H](C)CO)C[C@H]2C)cc1,1.31
Cc1ccc(-c2ccc([C@H]3[C@@H](CO)N4CCCCN(C(=O)c5ccncc5)C[C@@H]34)cc2)cc1,0.15
CCc1nc(N2[C@H](CO)[C@@H](c3ccccc3-c3ccc(F)cc3)[C@@H]2C#N)sc1C,-0.478
COCC(=O)N1[C@H](C#N)[C@H](c2ccccc2-c2cccc(C)c2)[C@H]1CO,-0.535
COc1ccccc1-c1ccccc1[C@H]1[C@H](C#N)N(C(=O)C2CC2)[C@H]1CO,3.42
OC[C@@H]1[C@@H](c2ccc(C#CC3CCCC3)cc2)[C@H]2CN(CCC(F)(F)F)CCCCN12,1.75
COc1ccc(C#Cc2ccc([C@@H]3[C@H](CO)N4CCCCN(S(=O)(=O)c5ccccc5)C[C@@H]34)cc2)cc1,1.17
COCC#Cc1ccc([C@H]2[C@H](CO)N3CCCCN(S(=O)(=O)c4ccccc4F)C[C@@H]23)cc1,1.1
O=C(C1CCOCC1)N1CC(=O)N2[C@H](CO)[C@H](c3ccc(-c4ccccc4F)cc3)[C@@H]2C1,-1.71
O=C(Nc1ccccc1F)N1CC(=O)N2[C@H](CO)[C@H](c3ccc(C#Cc4ccccc4)cc3)[C@H]2C1,-1.86
COc1ccc2c3c(n(C)c2c1)[C@@H](CO)N(Cc1cc(F)ccc1F)CC31CN(C(=O)C2CC2)C1,0.68
O=C(C[C@H]1CC[C@H]2[C@@H](COC[C@H](O)CN2C(=O)c2cnccn2)O1)NCc1ccc(Cl)cc1,-1.27
O=C1CN(S(=O)(=O)c2cccc(F)c2)C[C@@H]2[C@H](c3ccc(C4=CCCC4)cc3)[C@H](CO)N12,0.0892
O=C(NC1CCCCC1)N1CC(=O)N2[C@H](C1)[C@@H](c1ccc(-c3cccc(F)c3)cc1)[C@@H]2CO,-7.9*
O=C(CN1CCOCC1)N1CCCCN2[C@H](CO)[C@@H](c3ccc(C#Cc4ccccc4)cc3)[C@H]2C1,-3.28*
C[C@@H]1CN([C@H](C)CO)C(=O)c2cccc(NC(=O)Nc3ccc(C(F)(F)F)cc3)c2O[C@H]1CN(C)S(=O)(=O)c1cn(C)cn1,0.358
COc1ccc(S(=O)(=O)N2CCCCN3[C@H](CO)[C@@H](c4ccc(-c5cccnc5)cc4)[C@H]3C2)cc1,0.294
COc1ccccc1-c1ccc([C@@H]2[C@H](CO)N3CCCCN(S(=O)(=O)c4cn(C)cn4)C[C@@H]23)cc1,-12.7*
O=C(c1ccncc1)N1CC(=O)N2[C@H](CO)[C@H](c3ccc(/C=C/c4ccccc4)cc3)[C@@H]2C1,-9.51*

# Screening results (PubChem)
